In all, about 3,400 compounds went through this assay and about 840 (25%) were called active. Inconclusive results (about 11%) are left out. The list is a sample of the results. Potency and affinity values are given separately. Values without a mark were called inactive.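 The calls were made as follows: active = fitted half-maximal concentration of signal decrease at or below twice the sample's top tested concentration; inconclusive = flat curve between -70 and -30 percent, or poor fit; inactive = flat within 30 percent, signal rise, or potency above limit.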

This assay in a line: T. gondii growth inhibition with IFN-gamma, dose response, cell-based, ME49Luc, HeLa, luciferase, 72 h (AID 1259418). The note with it: T. gondii ME49Luc in IFN-y HeLa, active compounds read low, -100% = high-dose IFN-γ control wells; at 19.5 µM unless noted.
In the case of `COc1ccc(NC(=O)Nc2ccc(-c3nc(-c4ccccc4)co3)cc2)cc1Cl`, the max activity is 10%.

Take `NC(=O)CN1CCOCCOCCN(CC(N)=O)CCOCC1`: the max activity is 36.3% [at 10 µM].

As for `COc1ccc(-c2nc3c(s2)CN(C(=O)Nc2ccccc2C)CC3)cc1OC`, the max activity is -11.5% [at 0.35 µM].

As for `C/C=C/c1ccc(C2[C@H]3CNC[C@@H]2N3Cc2ccc3c(c2)OCO3)cc1` (stereo not given in full), the max activity was 24%.

Regarding `Cc1ccc(S(=O)(=O)N2[C@@H]3CNC[C@H]2C3c2ccc(/C=C/c3ccccc3)cc2)cc1` (stereo not given in full), the max activity is 32.9% [at 10 µM].

Take `O=C(CCC1Nc2c3ccccc3nc(=S)n2C1=O)NC1CC1` (stereo not given): the max activity is -17.9% [at 1.35 µM].

`COc1cccc(-c2ccc(C3[C@H]4CNC[C@@H]3N4C(=O)NC3CCCCC3)cc2)c1` (stereo not given in full): the max activity is 32.8% [at 10 µM].

`C/C=C/c1ccc([C@H]2[C@@H](C#N)N(C(=O)NC3CCCCC3)[C@H]2CO)cc1`: the max activity is -14% [at 2.35 µM].

Regarding `COc1ccc(N2CCN(c3nc(-c4ccc(Cl)cc4)nc4ccccc34)CC2)cc1`, the max activity is 25.6%.

As for `CCOC(=O)C1CCN(C(=O)c2ccc(-c3csc(CC)n3)cc2)CC1`, the max activity was 201% [at 10 µM].

With `N#Cc1ccc(-c2ccc(C3[C@@H]4CN(S(=O)(=O)c5ccc(F)cc5)C[C@H]3N4)cc2)cc1` (stereo not given in full), the max activity is 13.9%.

In the case of `COc1cccc(-c2ccc(C3[C@H]4CNC[C@@H]3N4CC3CCCCC3)cc2)c1` (stereo not given in full), the max activity was 25.6% [at 10 µM].

In the case of `CCOc1ccc(-c2nc3c(s2)CN(S(=O)(=O)Cc2ccccc2)CC3)cc1`, the max activity is -19.9% [at 0.16 µM].

Regarding `COc1ccccc1-c1ccc(C2[C@H]3CNC[C@@H]2N3S(=O)(=O)c2ccc(F)cc2)cc1` (stereo not given in full), the max activity is 43.5%.

For the compound `Cn1cnc(S(=O)(=O)N2C[C@@H]3N[C@H](C2)C3c2ccc(-c3ccccc3F)cc2)c1` (stereo not given in full), the max activity is 25.3% [at 10 µM].

Consider `C/C=C/c1ccc(C2[C@H]3CNC[C@@H]2N3S(=O)(=O)c2ccccc2C)cc1` (stereo not given in full), for which the max activity was 50.4%.

Regarding `NC(=O)C1(N2CCCCC2)CCN(c2ncc(NC(=O)c3ccc(Cl)cc3)cc2C(=O)O)CC1`, the max activity was -11.3% [at 10 µM].

For `Cc1ccc(-c2nc(CSc3nc4c(c(=O)[nH]3)CN(C(C)C)CC4)c(C)o2)cc1`, the max activity was -15.7%.

For the compound `Cc1ccc(C)c(-c2coc(-c3ccc(NC(=O)Nc4ccc(F)cc4F)cc3)n2)c1`, the max activity was -11.8% [at 2.6 µM].

Regarding `COc1ccc(CNC(=O)CC2Nc3c4ccccc4nc(=S)n3C2=O)cc1` (stereo not given), the max activity is 22.9% [at 0.16 µM].

With `CCc1ccc(-c2noc(-c3nnn(Cc4nc(-c5ccc(OC)cc5)oc4C)c3C)n2)cc1`, the max activity was -11.2% [at 1.35 µM].

Consider `CCc1nc(OCC(=O)Nc2c(C)cccc2C)c2ccccc2n1`, for which the max activity is 19.2% [at 0.35 µM].

As to `Cc1ccc(C2=NC3(CCN(CC(=O)Nc4cccc(C)c4)CC3)NC2=O)cc1`, the max activity is -9.18% [at 5 µM].

As for `CCOc1cccc(-c2noc(-c3nnn(Cc4nc(-c5ccccc5OC)oc4C)c3C)n2)c1`, the max activity was 5.65% [at 0.35 µM].

For `CCOC(=O)c1nn(Cc2ccccc2)c2c1CN(C(=O)CN1CC(c3ccccc3)CC1=O)CC2` (stereo not given), the max activity was -5.83% [at 0.038 µM].

Take `Cc1ccc2c(c1C)-n1cccc1C1(CCN(C(=O)COc3ccccc3)CC1)N2`: the max activity was -7.11% [at 2.6 µM].

`Nc1ccc(S(=O)(=O)NC(=O)c2ccccc2)cc1`: the max activity was -6.84% [at 5 µM].

Turning to `COc1cccc(CN2CCc3nc(SCc4nc(-c5ccc(C)cc5)oc4C)[nH]c(=O)c3C2)c1`, the max activity was 42.8%.

On to `Cc1ccc(-c2coc(-c3ccc(NC(=O)C(C)(C)C)cc3)n2)c(C)c1`, for which the max activity is 40.9%.

As to `CCc1ccccc1NC(=O)CN1CCC2(CC1)N=C(c1ccc(F)cc1)C(=O)N2`, the max activity is -11.7% [at 0.35 µM].

As for `CCc1nc(OCC(=O)Nc2cc(Cl)ccc2Cl)c2ccccc2n1`, the max activity was 24.4% [at 2.6 µM].

Regarding `CCc1nc(OCC(=O)Nc2ccc(C)cc2Cl)c2ccccc2n1`, the max activity is 18.6% [at 0.68 µM].

Consider `CCc1ccc(NC(=O)COc2nc(CC)nc3ccccc23)cc1`, for which the max activity is -19.6% [at 1.35 µM].

On to `CCc1nc(OCC(=O)Nc2ccc(C)cc2)c2ccccc2n1`, for which the max activity was 32.4%.

`Cc1nc(OCC(=O)Nc2ccc(C)c(F)c2)c2ccccc2n1`: the max activity is 21.5% [at 10 µM].

As for `CCc1nc(OCC(=O)NCc2ccc(C)cc2)c2ccccc2n1`, the max activity is 13.9%.

In the case of `CCc1nc(OCC(=O)NCc2ccc(F)cc2)c2ccccc2n1`, the max activity is -17.9% [at 0.68 µM].

As for `CCc1nc(OCC(=O)Nc2ccc(C)c(C)c2)c2ccccc2n1`, the max activity was 17.1% [at 0.35 µM].

Take `Cc1cccc(-c2nc(Cn3nnc(-c4nc(-c5ccccc5Cl)no4)c3C)c(C)o2)c1`: the max activity was 15.3% [at 10 µM].

For the compound `CCc1ccccc1NC(=O)Nc1ccc(-c2nc(-c3ccccc3)co2)cc1`, the max activity is 13.1% [at 5 µM].

On to `Cc1nc(-c2ccc(F)cc2)sc1-c1ccc(SCc2ccc(Cl)cc2)nn1`, for which the max activity is -5.59% [at 1.35 µM].

`COc1cccc(C(=O)Nc2ccc(-c3nc(-c4ccc(C)cc4C)co3)cc2)c1`: the max activity is 37.5%.

Consider `Cc1ccc(C)c(-c2coc(-c3ccc(NC(=O)C(C)C)cc3)n2)c1`, for which the max activity was 14.2%.

For `COc1ccccc1-c1nc(Cn2nnc(-c3nc(-c4ccc(OC(C)C)cc4)no3)c2C)c(C)o1`, the max activity is -5.67% [at 1.35 µM].

For `COc1cccc(-c2nc3c(s2)CN(C(=O)Nc2ccc(OC)cc2OC)CC3)c1`, the max activity was 52.4%.

As for `CC(C)OCCCNC(=O)CC1Nc2c3ccccc3nc(=S)n2C1=O` (stereo not given), the max activity is 19.5% [at 0.16 µM].

For the compound `CCOc1ccc(-c2nc3c(s2)CN(S(=O)(=O)c2ccc(F)cc2)CC3)cc1`, the max activity is 36.2%.

As for `CCN(C(=O)COc1nc(C)nc2ccccc12)c1ccccc1`, the max activity was 18.8% [at 0.68 µM].

Take `CCc1nc(OCC(=O)N(CC)c2ccccc2)c2ccccc2n1`: the max activity is 9.96% [at 10 µM].

On to `CSc1ccc(-c2noc(-c3nnn(Cc4nc(-c5cccc(Cl)c5)oc4C)c3C)n2)cc1`, for which the max activity is 12.2% [at 0.16 µM].

Regarding `Cc1ccc(NC(=O)CN2CCC3(CC2)N=C(c2ccc(Cl)cc2)C(=O)N3)cc1C`, the max activity is -6.27% [at 0.68 µM].

As for `COc1ccc(-c2nc3c(s2)CN(S(=O)(=O)c2ccc(Cl)cc2)CC3)cc1`, the max activity is 8.74%.

As to `COc1ccc(-c2nc(Cn3c(=O)c4cccnc4n(-c4ccccc4)c3=O)c(C)o2)cc1`, the max activity was -4.3% [at 2.6 µM].

`CCc1c(C)sc2c1CCN(Cc1nc(-c3ccc(C)cc3)oc1C)C2c1ccccc1` (stereo not given): the max activity is 11.6%.

Take `Cc1oc(-c2ccccc2)nc1Cn1nnc(-c2nc(-c3ccccc3Cl)no2)c1C`: the max activity is 7.39%.

On to `COC(=O)c1cccc(NC(=O)Nc2ccc(-c3nc(-c4ccccc4)co3)cc2)c1`, for which the max activity was 9.82%.

Turning to `COc1cccc(C(=O)N2CCC3(CC2)Nc2ccc(C)c(C)c2-n2cccc23)c1`, the max activity was -8.8% [at 0.16 µM].

As for `O=C(C1CCC1)N1CC(=O)N2[C@H](CO)[C@H](c3ccc(Br)cc3)[C@H]2C1`, the max activity was 54.7%.

As to `CN(C[C@H]1[C@H](c2ccccc2)[C@@H](CO)N1CC1CC1)C(=O)c1ccc(F)cc1`, the max activity is 49.7%.

`CN(C)CC(=O)N1C[C@@H]2N[C@H](C1)C2c1ccc(-c2ccccc2F)cc1` (stereo not given in full): the max activity was 5.96% [at 10 µM].

Regarding `CCc1nc(OCC(=O)Nc2cccc(Cl)c2)c2ccccc2n1`, the max activity is 20.4% [at 0.16 µM].

As to `CCOc1ccc(-c2nc3c(s2)CN(S(=O)(=O)c2cccc(Cl)c2C)CC3)cc1`, the max activity was 15.9% [at 10 µM].

Turning to `Cc1ccc(C)c(-c2coc(-c3ccc(NC(=O)NCc4ccco4)cc3)n2)c1`, the max activity was -45.2% [at 1.35 µM].

As to `Cc1nc(CCNC(=O)C2CCN(C(=O)c3ccc(F)cc3)CC2)cs1`, the max activity is 11.3% [at 2.6 µM].

Turning to `Cc1nc(CCNC(=O)C2CCN(C(=O)c3ccc(Cl)cc3)CC2)cs1`, the max activity was -28.7%.

For the compound `Cc1nc(CCNC(=O)C2CCN(C(=O)c3cccc(F)c3)CC2)cs1`, the max activity is -15.3%.

Take `COc1cccc(C(=O)N2CCC(C(=O)NCCc3csc(C)n3)CC2)c1`: the max activity was -13.8% [at 0.16 µM].

As for `O=C(C[C@H]1CC[C@H]2[C@@H](COC[C@@H](O)CN2C(=O)c2cc(Cl)cc(Cl)c2)O1)N1CCc2ccccc2C1`, the max activity was 26.3% [at 10 µM].

In the case of `CCCNC(=O)C[C@H]1CC[C@@H]2[C@H](COC[C@H](O)CN2C(=O)Nc2ccc(Cl)c(Cl)c2)O1`, the max activity is 33.9%.

As for `CCOc1ccc(-c2nc3c(s2)CN(S(=O)(=O)c2ccc(F)cc2F)CC3)cc1`, the max activity was 95.1%.

As for `Clc1ccc(-c2nc(NCc3cccs3)c3ccccc3n2)cc1`, the max activity is 13.5% [at 0.35 µM].

Take `CCc1nc(OCC(=O)Nc2ccc(Br)cc2F)c2ccccc2n1`: the max activity is 35.6% [at 0.68 µM].

Take `O=S(=O)(c1ccc(F)cc1)N1CCCCN2[C@H](C1)[C@H](c1ccc(-c3cncnc3)cc1)[C@@H]2CO`: the max activity was 22.1% [at 10 µM].

With `CCOC(=O)Cc1ccc(NC(=O)Nc2ccc(-c3nc(-c4ccc(C)cc4C)co3)cc2)cc1`, the max activity was 11.1%.

`Cc1ccc(-c2nc(Cn3nnc(-c4nc(-c5ccc(Cl)cc5)no4)c3C)c(C)o2)cc1`: the max activity was -14.4% [at 0.68 µM].
